Shown are actives, neighbours in structure and some others; about 2% of the full set was active somewhere.
Six1-Eya2 blk: blocks human Six1 binding to Eya2 | AlphaScreen GST-Six1/His-Eya2 binding, biochemical; active compounds read low | Q15475+O00167 | 0.56% of 360,000 active | activity change, % (concentration not given with the values)
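GST-Six1 + His-Eya2 (5X stock: 250/500 nM); Tris pH 8.0, 300 mM NaCl, 0.05% BSA, 0.02% Tween 20; GSH donor/Ni acceptor beads; 1 h 37 °C dark; AlphaScreen readout.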
KDM4E inh: blocks human JMJD2E demethylase activity; AID 2147; JMJD2E catalytic domain, FDH-coupled NADH fluorescence (FDH is formaldehyde dehydrogenase); Potency, µM (doses to about 57.1 µM), actives largely listed as inhibitors; 1.6% of 230,000 active; active = well fitted inhibition curve with a large enough effect, not every such curve was filed as active; inconclusive = small, poorly fitted or top-dose-only effect, or another doubt; inactive = no such curve, though single readings can be large or run the other way; also: nearly all actives have a fitted effect of over 50% in size
Target sequence (B2RXH2 1-337 limits assumed): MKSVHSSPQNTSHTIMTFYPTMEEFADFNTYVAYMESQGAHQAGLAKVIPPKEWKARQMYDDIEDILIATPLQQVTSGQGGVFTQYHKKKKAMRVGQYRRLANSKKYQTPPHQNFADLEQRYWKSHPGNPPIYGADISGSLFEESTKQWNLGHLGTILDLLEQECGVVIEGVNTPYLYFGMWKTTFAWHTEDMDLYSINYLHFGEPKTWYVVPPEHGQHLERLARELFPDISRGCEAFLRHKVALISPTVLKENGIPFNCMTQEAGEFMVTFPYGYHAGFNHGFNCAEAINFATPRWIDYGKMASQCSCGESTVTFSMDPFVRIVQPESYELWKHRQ
KCNH2 WT inh: KCNH2 (human, wildtype) channel inhibition | activity change, % at 1.84 µM | 0.37% of 340,000 active | Q12809 | U2OS, BacMam KCNH2, thallium flux FluxOr; active compounds read low;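 active = maximum activity change below -70%; inconclusive = maximum activity change between -70% and -50%; inactive = maximum activity change above -50%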
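U2OS cells were transduced with wild-type KCNH2 virus (2.03 x 10^8 / mL) for 4 h at room temperature, then cultured overnight at 37 C. Thallium flux was read with FluxOr dye. Rate constants were normalized to DMSO controls.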
CtBP-E1A inh: inhibitors of CtBP/E1A interaction; AlphaScreen GST-E1A/His-CtBP binding, 1536-well; active compounds read low; activity change, % (no concentration beside the values); 0.49% of 340,000 active; AID 651724
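AlphaScreen with 125 nM GST-E1A and 125 nM His-CtBP (5X stocks) in Tris pH 8.0, 300 mM NaCl, BSA, Tween 20, TCEP. Compounds preincubated 2 h at 37 deg C, then glutathione donor/nickel acceptor beads added for 1 h at 37 deg C in dark.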
KCNH2 3.1 inh: blocks the human KCNH2 3.1 channel isoform; U2OS KCNH2 3.1, thallium flux FluxOr; active compounds read low; activity change, % (tested at about 1.8 µM); AID 720553; 0.95% of 340,000 active;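 active = maximum activity change below -70%; inconclusive = maximum activity change from -70% to -50%; inactive = maximum activity change above -50%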;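 also: thallium influx rate constant from kinetic fluorescence after stimulation buffer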
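Virally transduced U2OS (3.1 isoform, 4 h infection in dark at RT) → overnight 37 C → FluxOr + Red40 in HBSS/HEPES, 45 min → stimulation buffer, 2 min kinetic read → rate constant vs DMSO controls.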
Each line names hits and unclear results; the compound was inactive in the other large screens. Rule as the data show it, unless noted: active = activity change below about -65%; inconclusive = mostly about -30% to -63%; inactive = weaker than that.

C=CCCCCCCCCCCCc1ccco1	none (no result: Six1-Eya2 blk, KCNH2 WT inh, CtBP-E1A inh, KCNH2 3.1 inh)
Cc1onc(-c2ccccc2)c1C(=O)Nc1ccc(C(=O)N2CCCCC2)cc1	none (no result: KDM4E inh)
c1ccc(CC2CCN(c3nnnn3-c3ccccc3)CC2)cc1	none
COc1ccccc1NS(=O)(=O)c1cc(NC(=O)c2cccs2)ccc1N1CCCCC1	KDM4E inh 25µM
O=C(Nc1nc(-c2ccccn2)cs1)c1ccco1	Six1-Eya2 blk -79.2, KDM4E inh inconclusive, CtBP-E1A inh -92.9
O=C(COc1cccc(C(F)(F)F)c1)NCC(c1ccco1)N1CCCC1 (stereo unspecified)	none (no result: KDM4E inh, CtBP-E1A inh)
O=[N+]([O-])c1ccc(CN2CCN(Cc3c[nH]c4ccccc34)CC2)cc1	KDM4E inh inconclusive, KCNH2 3.1 inh -77
CCCn1c(=N)n(CC(=O)c2ccc(Cl)cc2)c2ccccc21	none (no result: KDM4E inh)
C=CCN(c1ccc(F)cc1)S(=O)(=O)c1cc(C(=O)NC2CCC(O)CC2)ccc1Cl (stereo unspecified)	none (no result: KDM4E inh)
CCOC(=O)c1c(-c2ccc(C)cc2)csc1NC(=O)c1cc2ccccc2oc1=O	KCNH2 3.1 inh -121.7
CCOc1ccc(CN2CCC(n3nccc3NC(=O)CCCc3ccccc3)CC2)cc1	KCNH2 WT inh -132 (no result: KDM4E inh, CtBP-E1A inh)
Cc1[nH]n(-c2ccccc2)c(=O)c1/C=N\NC(=O)C1COc2ccccc2O1 (stereo unspecified)	Six1-Eya2 blk -89, KDM4E inh inconclusive, CtBP-E1A inh -81
COC(=O)c1ccc2c(=O)n(Cc3ccco3)c(SCC(=O)Nc3ccc(C)c(Cl)c3)nc2c1	KCNH2 3.1 inh -75
O=C(NC(=S)NNC(=O)c1ccccc1O)c1ccc(F)cc1	Six1-Eya2 blk -91, CtBP-E1A inh -94 (no result: KDM4E inh)
Cc1ccc(-c2cc(C(=O)Nc3cnn(C45CC6CC(CC(C6)C4)C5)c3)no2)cc1	none
CCN(CC)c1ccc(/C=N/NC(=O)OC)c(O)c1	KDM4E inh 13µM
O=C1CCN(CCc2ccccc2)CCN1[C@H](CSc1ccc(Br)cc1)c1ccccc1	KCNH2 WT inh -170, KCNH2 3.1 inh -113
COc1cc(OC)cc(C(=O)NCC(=O)Nc2ccc(C)c(Cl)c2)c1	none (no result: KDM4E inh)
O=C(Nc1ccccc1-c1ccccc1NC(=O)c1ccco1)c1ccco1	none
COc1ccc(N2CC(C(=O)Nc3ccc(N4CCOCC4)cc3)CC2=O)cc1 (stereo unspecified)	none
COc1cccc(-c2noc(CCCC(=O)NC3CCCC3)n2)c1	none (no result: KDM4E inh)

High-throughput results as filed in PubChem BioAssay.
